# Screens (PubChem BioAssay)
# Sampled rows, rich in hits. Any-hit rate of the full collection: about 5.4%.
# HSF1 inh = HSF1 inhibition; NIH3T3-HGL HSE-luciferase, MG132-induced, luminescence 8 h; stronger effect = lower value; activity change, negative = inhibition, % at 7.5 µM (by protocol); actives 0.77% (n = 300,000); AID 2098;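 active = more than half of replicate wells show activity change below -50%, luminescence cut by over half; inconclusive = some wells, but at most half, below -50%; inactive = no replicate well below -50%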;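 also: luciferase reports HSF-1 transcriptional activity via heat shock element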
# HSF1 activator = increases HSF-1 driven luciferase reporter signal | NIH3T3-HGL HSF-1 luciferase reporter, MG132, 8 h; 100% = twice DMSO control signal | activation, % at 9 µM | actives 1.7% (n = 300,000) | AID 504408;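 active = mean replicate activation of at least 50% with a set share of replicates each reaching 50%; inconclusive = only one of those two conditions met; inactive = mean below 50% and too few replicates reaching it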
# GAA850 FXN act = increases GAA850 frataxin promoter reporter activity; HEK293 lucGAA850 FXN promoter luciferase reporter, 24 h; percent of 10 µM SAHA response; actives 0.56% (n = 360,000); activation, % at 6 µM;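 active = activation above the average of all compounds screened plus 3 SD, cutoff fixed separately per campaign, cut at about 7.5% in these data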
# AHR activator = human AHR activation | P35869 | AHR-responsive luciferase reporter cells, luminescence | activation, % at 5 µM | actives 2.5% (n = 320,000); in the data active = activation above about 47%
# DAX1 inh = inhibits human nuclear receptor DAX1; P51843; HEK293 Gal4-DAX1 luciferase reporter, luminescence; inhibition, % at 6.75 µM; actives 0.99% (n = 340,000); AID 504766;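 active = inhibition above the mean over all tested compounds plus 3 SD, cut at about 4.2% in these data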;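 also: inhibition shows as a rise in luminescence from relieved DAX1 repression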
# Target sequence (P51843 207-470 limits assumed): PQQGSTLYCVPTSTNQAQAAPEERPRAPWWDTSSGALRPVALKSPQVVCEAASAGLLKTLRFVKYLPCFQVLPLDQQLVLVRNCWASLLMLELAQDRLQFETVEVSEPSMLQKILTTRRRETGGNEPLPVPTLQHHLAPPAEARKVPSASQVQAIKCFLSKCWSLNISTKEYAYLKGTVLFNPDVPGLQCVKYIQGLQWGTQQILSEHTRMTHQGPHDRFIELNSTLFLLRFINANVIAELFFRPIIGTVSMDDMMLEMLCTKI
# GAA30 counter = GAA30 FXN promoter activation counter-screen. shares compounds with GAA850 FXN act. HEK293 lucGAA30 FXN promoter luciferase, 24 h; DMSO = 0%, 5 µM ipriflavone = 100%. activation, % at 6 µM. actives 66% (n = 1,900);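 active = mean activation above the mean of solvent-only control wells plus 3 SD, cut at about 22% in these data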;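 also: counterscreen of GAA850 promoter hits where activity marks nonselective or luminescence artifacts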
# GAA850 confirm = GAA850 FXN promoter activation confirmation; shares compounds with GAA850 FXN act; HEK293 lucGAA850 FXN promoter luciferase reporter, 24 h; 100% = activation by SAHA; activation, % at 6 µM; actives 86% (n = 1,900);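 active = mean activation above a set limit taken from the primary screen, cut at about 8% in these data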
# A number is an active result; . = inactive; ? = inconclusive; / = no result given.
SMILES,HSF1 inh,HSF1 activator,GAA850 FXN act,AHR activator,DAX1 inh,GAA30 counter,GAA850 confirm
COc1ccccc1N1CCN(CC(=O)N2N=CCC2c2ccccc2)CC1 (stereo unspecified),.,.,.,.,.,/,/
CC[C@]1(C(=O)OC)[C@H]2C(=O)N(Cc3ccccc3)C(=O)[C@H]2[C@H]2CN=C(SCc3ccc(C)cc3)N21,/,/,13,/,.,34,14
C/C=C/CSc1nc2c(c(=O)[nH]c(=O)n2C)n1Cc1ccc(C)cc1,.,.,28.5,.,.,.,16.8
CC(C)N=c1scc(-c2cccs2)n1/N=C/c1ccc(O)c(O)c1O,/,/,9.0,.,.,48.7,22.6
O=C1OCCN1CCNCc1cn(-c2ccc(F)cc2)nc1-c1ccccc1Cl,.,.,.,.,.,/,/
COc1cc2c(cc1OC)/C(=C/C(=O)c1ccc(C)cc1)NCC2,-80,.,8.2,/,.,37,24
CC(C)(CNC(=O)Cc1ccc(Br)cc1)N1CCOCC1,.,.,.,.,.,/,/
Fc1ccc(Nc2nc(-c3ccncc3)cs2)cc1,.,.,7.9,.,.,88.7,32.8
N#Cc1cc2c(nc1SCC(=O)Nc1nccs1)CCCCC2,.,.,.,.,.,/,/
CC(C)(C)c1ccc(OCCCC(=O)Nc2nnc(C3CC3)s2)cc1,/,/,.,/,.,/,/
CC[C@]1(C(=O)OC)[C@H]2C(=O)N(Cc3ccccc3)C(=O)[C@H]2[C@H]2CN=C(SCc3ccc(C(=O)OC)cc3)N21,/,/,9.5,/,.,.,11
Cc1ccc(NC(=O)c2sc3ccccc3c2Cl)nc1,.,.,8.4,.,.,105.1,15.6
CCN(CC)c1ccc(/C=N/NC(=S)NCc2ccccc2)cc1,.,.,.,.,.,/,/
CCN(CC)C(=O)c1sc2nc(-c3ccc(OC)cc3)cn2c1C,.,.,9.8,.,.,124.8,41.2
Cc1cc(C(=O)COC(=O)c2nccnc2N)c(C)n1C,.,.,9.1,.,.,104.0,31.7
COc1ccccc1-c1cc(-c2ccc(C)cc2)nc(SCc2nnc(-c3ccccc3)o2)c1C#N,.,.,.,.,.,/,/
O=C(NNC(=S)NC(=O)c1ccc(Br)cc1)c1ccc([N+](=O)[O-])cc1,.,.,.,.,.,/,/
Cc1ccnc(NC(=O)Cc2ccc(-c3ccccc3)cc2)c1,.,78,7.9,.,.,101,46
CC(C)CCOP(=O)(c1ccc(N(C)C)cc1)C(O)c1ccccc1 (stereo unspecified),.,.,8.2,.,.,.,.
C(=N\Nc1nc2ccccc2[nH]1)/c1c[nH]c2ccccc12,.,309,9.8,108,.,129,44
CCn1c(O)c(/C=C2\C=Nc3ccccc32)sc1=Nc1ccccc1,.,.,13,.,.,60,27
O=C(Oc1ccccc1/C=C\C(=O)c1cc2ccccc2o1)c1cccc(F)c1,.,234.8,8.9,70.0,.,40.3,20.0
Cc1cccc(C(=O)Nc2ccc(C(=O)/C=C/c3ccncc3)cc2)c1,.,92,17,.,.,.,27
O=C1[C@H]2[C@@H](c3ccc(F)cc3)N3C(=O)N(c4ccc(Br)cc4)C(=O)[C@@]3(Cc3ccccc3)[C@H]2C(=O)N1C1CCCCC1,.,.,9.1,.,.,.,.
Nn1c(SCC(=O)Nc2ccc3c(c2)OCCO3)nncc1=O,.,.,.,.,.,/,/
SMILES,HSF1 inh,HSF1 activator,GAA850 FXN act,AHR activator,DAX1 inh,GAA30 counter,GAA850 confirm
O=C(N/N=C/c1c[nH]c2ccccc12)c1[nH]c2ccc(Br)cc2c1-c1ccccc1,.,.,.,/,.,/,/
COC(=O)[C@@]1(C)[C@H]2C(=O)N(Cc3ccccc3)C(=O)[C@H]2[C@H]2CN=C(SCc3ccccc3)N21,/,/,16,/,.,33,16
C[C@H]1CN([C@@H](C)CO)C(=O)c2cc(-c3ccccc3F)cnc2O[C@@H]1CN(C)C(=O)NC1CCCCC1,/,/,.,/,.,/,/
C=CCn1c(-c2cccs2)nc2nc3ccccc3nc21,.,.,8.1,70.3,.,80.4,24.3
Fc1ccccc1N=C1NN=C(c2ccccc2)CS1,.,.,8.0,.,.,123.7,40.5
C=CCOc1ccc(/C=C/C(=O)OCC(=O)NCC(=O)Nc2c(C)cc(C)cc2C)cc1,.,.,.,.,.,/,/
CC(C)NC(=O)COC(=O)C1CSC2(c3ccc(Br)cc3)CCC(=O)N12 (stereo unspecified),.,.,.,.,.,/,/
O=C(N(c1ccccn1)c1ccccn1)C12CC3CC(CC(Cl)(C3)C1)C2,.,.,8.4,.,.,.,.
CS(=O)(=O)c1ccc(C(=O)NCCN2C(=O)S/C(=C\c3cccnc3)C2=O)cc1[N+](=O)[O-],.,.,13.7,.,.,148.2,43.6
O=C1c2ccccc2NC(c2ccc(Br)o2)N1O (stereo unspecified),/,/,.,.,.,/,/
Cc1c(/C=C/C(=O)c2cccs2)cnn1C,.,.,.,.,.,/,/
O=c1c2ccccc2nc(-c2ccco2)n1Cc1ccccc1,.,.,8.2,.,.,107.4,27.9
Cc1c(Cl)ccc2c(C(=O)Nc3cc(C(C)(C)C)on3)cc(-c3ccccn3)nc12,.,.,.,.,.,/,/
Cc1cccc2cc(-c3nc4c(C)cccn4c3NCc3ccco3)c(=O)[nH]c12,.,.,.,.,.,/,/
Nc1ccc2nc(-c3ccccc3)c(-c3ccccc3)nc2c1,.,.,14,.,.,.,11
Cn1c(=O)[nH]c(=O)c2c1nc([N+](=O)[O-])n2Cc1ccccc1,.,155.4,8.5,.,.,.,.
Cc1nc2scc(-c3cccs3)c2c(=O)[nH]1,.,.,.,.,.,/,/
CN1CCC[C@H]1CCNc1ccc2c(=O)c3ccccc3n(C)c2c1,/,/,12.5,/,.,46.0,69.4
CC(=NNC(=S)Nc1ccccc1Cl)c1ccccn1,/,/,13.6,/,.,.,24.7
NC(Cc1ccc(C(F)(F)F)cc1)c1csc(NC(=O)Nc2ccccc2Oc2ccccc2)n1 (stereo unspecified),/,/,11.7,/,/,.,8.2
Cc1ccc(-c2cc(C(=O)NCc3ccco3)no2)cc1,.,.,.,.,.,/,/
COC(=O)c1cccc(NC(=O)c2cnoc2C)c1,.,.,.,.,.,/,/
CCOc1ccc(NC(=O)c2c(NC(=O)CNCCN3CCOCC3)sc3c2CCC3)cc1,.,.,.,.,.,/,/
